Inconclusive results are not listed. Calls of active or inactive are those of the source. Unless noted, calls come from the whole dose curve; as a rule, active = well fitted curve in the direction sought with a large enough effect; inconclusive = small, poorly fitted or top-dose-only effect, or another doubt; inactive = no such curve, though single readings can be large; an effect the other way counts as inactive or inconclusive.
Key:
[1] = Stat Signaling Pathway (AID 446; active = well fitted curve in either direction with a large enough effect, not every such curve was filed as active;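 note: ME-180 cervical cancer cells given 40 pM IL-6 alongside compound; SIE-controlled beta-lactamase reporter measured as 460/530 nm FRET emission ratio; % is set by controls: 0 for no effect and ±100 for the full control effect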)
Method in brief: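 ME-180 cells carrying a SIE-driven beta-lactamase reporter are stimulated with 40 pM IL-6 for 5 h at 37C in the presence of compound. The 460/530 nm FRET substrate ratio is read after 2.5 h at RT. Data are normalised to 300 pM IL-6 and to 125 nM JAK inhibitor controls.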

[2] = biological target: Glucocorticoid receptor (Homo sapiens) (UniProt P04150); test: GR-GFP Redistribution (AID 450;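 active = compounds whose dose series gives a full or clear partial fitted curve of increased nuclear translocation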; note: potency is the fitted concentration of half-maximal effect); settings: U2OS GR-GFP nuclear translocation, laser cytometry, 2 h
[3] = biological target: Glucocorticoid receptor (Homo sapiens) (UniProt P04150); test: GR-EFC Redistribution (AID 451; calls by dose curve; note: potency is the fitted concentration of half-maximal effect); settings: CHO-K1 GR-EFC translocation, beta-gal luminescence, 2 h
Method in brief: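 Translocation of GR-ED fusion to nuclear EA restores b-gal, read by luminescence after 1 h room-temperature detection. Engineered CHO-K1 biosensor cells, 1,000/well, exposed 2 h at 37 C to titrations up to 46 uM final.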

[4] = biological target: Mitogen-activated protein kinase 10 (Mus musculus) (UniProt Q61831); test: JNK3 AlphaScreen Assay (AID 530; active = well fitted curve in either direction with a large enough effect, not every such curve was filed as active;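 note: kinase came from lysate of stimulated human HepG2 cells; signal reports phosphorylation of biotinylated GST-cJun 1-79 at Ser73 with 10 µM ATP; % is set by controls: 0 for no effect and ±100 for the full control effect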)
Method in brief: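 Compound titrations were preincubated 15 minutes at room temperature with substrate, antibody and pre-activated JNK3-containing HepG2 lysate. Reactions were started with 10 uM ATP and stopped with EDTA-containing bead buffer for AlphaScreen detection.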

[5] = biological target: 3',5'-cyclic-AMP phosphodiesterase 4B (Homo sapiens) (UniProt Q07343); test: qHTS Assay for Inhibitors of PDE-IV (AID 607; active = well fitted activation curve with a large enough effect in the main read-out, with a control signal flat, not every such curve was filed as active; note: % of control where 0% means no effect)
Method in brief: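 HEK293 ACTOne cells with CNG channel (1000/well), endogenous PDE4; membrane potential dye, compounds up to 22.9 uM final. Fluorescence Ex 535/Em 590; RO 20-1724 (100 uM final) as reference.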

[6] = biological target: Guanine nucleotide-binding protein G(i) subunit alpha-1 (Homo sapiens) (UniProt P63096); test: qHTS Assay for Inhibitors of RGS12 GoLoco Motif Activity (Green Fluorophore) (AID 879);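 note: 0% = labeled peptide with Gαi1 and full inhibition = labeled peptide alone without protein; negative values mean loss of peptide binding seen as reduced polarization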
Method in brief: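 Fluorescence polarization assay: 50 nM Gαi1 with 10 nM FITC-labeled RGS12 GoLoco peptide in 10 mM Tris pH 7.5, 150 mM NaCl, 0.1 mM GDP, 0.05% NP40, 10 min at room temperature with compound.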

[7] = qHTS Assay for Identification of Small Molecule Antagonists for Thrombopoietin (TPO) Signaling Pathway (AID 918); settings: TPO-dependent cell signaling reporter, antagonist mode; note: potency is the fitted concentration of half-maximal effect; nearly all actives have a fitted effect of over 60% in size
Method in brief: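 Ba/F3 (murine, hTPO-R, GPIIb-luc reporter); overnight IL-3 withdrawal; cpd + TPO 26 pM final (EC50); 24 h 37 C/5% CO2; Steadylite luminescence after 10 min RT.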

[8] = biological target: Muscarinic acetylcholine receptor M1 (Rattus norvegicus) (UniProt P08482); test: qHTS Assay for Antagonists of Acetylcholine Muscarinic M1 Receptor: Measurement of IP-One Response (AID 944); note: nearly all actives have a fitted effect of over 75% in size
Method in brief: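 M1-CHO (rat), 2000 cells/well, overnight recovery; cpd 10 min; carbachol EC80 (200 nM), 30 min, HEPES buffer + 50 mM LiCl pH 7.4; IP-One HTRF, Ex 337, Em 620/665 nm.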

[9] = biological target: Pyruvate kinase (Leishmania mexicana) (UniProt Q27686); test: qHTS Validation Assay for Inhibitors of Leishmania Mexicana Pyruvate Kinase (AID 945);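 note: 0% = DMSO only neutral control wells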
Method in brief: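 Read-out: luminescence from PKLight stop/detection reagent, data normalized to DMSO. Reaction: 0.2 nM E451W LmPYK, 0.5 mM PEP, 0.1 mM ADP, pH 7.2, 1 h room temperature.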

[10] = biological target: Pyruvate kinase PKM (Homo sapiens) (UniProt P14618); test: qHTS Assay for Activators of Human Muscle Pyruvate Kinase (AID 954; active = well fitted curve in the direction sought with a large enough effect, not every such curve was filed as active;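 note: 0% = uninhibited enzyme and -100% = no enzyme or full thiadiazolimine inhibition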)
Method in brief: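 Purified human PKM2 (0.1 nM) with 0.5 mM PEP (Km) and 0.1 mM ADP in 50 mM imidazole pH 7.2, KCl, MgCl2, 1 h at room temperature; ATP formed read by coupled luciferase luminescence. Normalized to no-enzyme/110 uM thiadiazolimine inhibition; 0.3 nM enzyme column for activation.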

[11] = biological target: Alpha-galactosidase A (Homo sapiens) (UniProt P06280); test: Counterscreen for Glucocerebrosidase Inhibitors: qHTS Assay for Human alpha-Galactosidase at pH 4.5 (AID 992); note: 0% is about no effect
Method in brief: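 Human enzyme (2 nM) with 80 uM 4-methylumbelliferyl alpha-D-galactopyranoside in 50 mM citric acid, 0.005% Tween-20, pH 4.5, 20 min at room temperature. Compounds 0.7 nM–77 uM; fluorescence Ex 365/Em 440 after pH 10 stop; AC50 from Hill fits.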

[12] = biological target: alpha-glucosidase (Oryza sativa, rice) (UniProt Q653V4); test: Counterscreen for Glucocerebrosidase Inhibitors: qHTS Assay for Rice alpha-Glucosidase at pH 5.0 (AID 997);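 note: 0% = full activity with enzyme and -100% = basal without enzyme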
Method in brief: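 Rice alpha-glucosidase (4 nM final) with 400 uM 4-methylumbelliferyl-alpha-D-glucopyranoside in citrate buffer pH 5.0, 20 min at room temperature, stopped at pH 10; fluorescence 365/440 nm, compounds 0.7 nM–77 uM, AC50 from Hill fits.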

[13] = biological target: DNA repair nuclease/redox regulator APEX1 (Homo sapiens) (UniProt P27695); test: qHTS Validation Assay for Inhibitors of the Human Apurinic/apyrimidinic Endonuclease 1 (APE1) (AID 1705;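 note: TAMRA fluorescence gain over two minutes as APE1 cuts a quenched THF abasic duplex; % is set by controls: 0 for no effect and ±100 for the full control effect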)
Method in brief: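 Fluorogenic double-stranded THF abasic-site substrate (5'-TAMRA/3'-BHQ-2), 50 nM final. Enzyme preincubated with compound 15 min at room temperature, then substrate added. Kinetic fluorescence (ex 525/em 598 nm) read three times at 60 s intervals; activity taken as third-minus-first read difference.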

[14] = Counterscreen for APE1 Inhibitors: Fluorescent Dye Displacement Validation Assay (AID 1707);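 note: plate controls were ThO with dsDNA and no compound for no effect and ThO without dsDNA for full effect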
Method in brief: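 Thiazole Orange (250 nM) bound to 50 nM TAMRA-labelled dsDNA with tetrahydrofuran abasic site; displacement by DNA-binding compounds lowers fluorescence. Buffer 50 mM Tris-HCl pH 7.5, 50 mM NaCl, 2 mM MgCl2, 0.01% Tween-20; endpoint read at 480/540 nm.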

[15] = qHTS for differential inhibitors of proliferation of Plasmodium falciparum line 7G8 (AID 1815);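 note: potency is the fitted concentration of half-maximal effect; parasite growth measured after three days of incubation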
[16] = qHTS for differential inhibitors of proliferation of Plasmodium falciparum line GB4 (AID 1816); settings: Potency: Plasmodium falciparum GB4 proliferation inhibition;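 note: potency is the fitted concentration of half-maximal effect; parasite growth measured after 72 h incubation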
[17] = biological target: Ferritin light chain (Equus caballus) (UniProt P02791); test: qHTS Validation Assay for Identification of Novel General Anesthetics (AID 2323); note: % is set by controls: 0 for no effect and ±100 for the full control effect
Method in brief: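 Horse-spleen apoferritin (10 uM) in PBS with 50% saturated 1-aminoanthracene; compounds pin-transferred, 10 min at room temperature. Fluorescence read at 380/535 nm, normalized to free 1-AMA and 1-AMA/apoferritin values; four-parameter Hill fit.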

[18] = biological target: ATP-dependent DNA helicase Q1 (Homo sapiens) (UniProt P46063); test: qHTS Validation Assay for Inhibitors of RecQ-Like Dna Helicase 1 (RECQ1) (AID 2353);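 note: plate controls were DMSO vehicle for no effect and enzyme-free control for full effect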
Method in brief: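 50 nM RECQ1T1 preincubated 15 min with compound in Tris pH 8.0 buffer with MgCl2, DTT, Tween-20 and 2.5 ug/ml poly(dI-dC); started with 200 nM TAMRA/BHQ-2 forked duplex and 2 mM ATP. Unwinding read as fluorescence (525/598 nm), two reads 2 h apart.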

[19] = biological target: M-phase phosphoprotein 8 (Homo sapiens) (UniProt Q99549); test: qHTS Validation Assay for Inhibitors for MPP8 Chromodomain Interactions with Methylated Histone Tails (AID 488949); note: potency is the fitted concentration of half-maximal effect; nearly all actives have a fitted effect of over 55% in size
Method in brief: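 MPP8 (50 nM) was pre-bound to 50 nM biotinylated H3(1-18)K9me3 peptide in PBS pH 7.4 with 0.01% Tween-20. Compounds were then added for 30 min at room temperature, and complex disruption was read by AlphaScreen with streptavidin donor and nickel-chelate acceptor beads.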

[20] = biological target: Thyrotropin receptor (Homo sapiens) (UniProt P16473); test: qHTS Assay for Antagonists of the Thyroid Stimulating Hormone Receptor (AID 488980); note: 0% is about no effect
Method in brief: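 TSHR-transfected HEK293 cells (2000/well) in HEPES-buffered HBSS with 70 uM RO 20-1724 were stimulated with 4 nM TSH (EC80, final) in the presence of compound. cAMP was measured by HTRF competition after lysis and 30 min at RT.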

[21] = biological target: Thyrotropin-releasing hormone receptor (Homo sapiens) (UniProt P34981); test: qHTS for Small Molecule Agonists and Allosteric Enhancers of Human TRH Receptor: Validation Screen for Agonists (AID 493127;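 active = calcium activation more than 3 SD above the typical response in the agonist read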;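 note: intracellular calcium rise by fluo-8 fluorescence before TRH EC20 addition; 0% is about no effect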); settings: TRH receptor agonist cell assay; at 2 µM; stronger effect = higher value
Method in brief: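 Cells 2000/well, 10% FCS, 18 h 33.5C/5% CO2 → fluo-8 Ca dye, RT 30 min–1.5 h → FDSS baseline 10 × 1 s → compound added → 230 cycles (1 s/cycle) agonist mode. TRH controls.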

[22] = biological target: Galactokinase (Homo sapiens) (UniProt P51570); test: qHTS Validation Assay for Inhibitors of Human Galactokinase (GALK) (AID 493189); note: 0% is about no effect
Method in brief: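 GALK (5 nM) with 35 uM ATP and 100 uM galactose in HEPES pH 8.0 with MgCl2, NaCl, DTT and BSA. Reaction ran 1 h at room temperature. Residual ATP read by Kinase-Glo Plus luminescence.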

[23] = qHTS for differential inhibitors of proliferation of Plasmodium falciparum line 3D7 (AID 1876); note: potency is the fitted concentration of half-maximal effect
[24] = qHTS for differential inhibitors of proliferation of Plasmodium falciparum line Dd2 (AID 1882); settings: Potency: Plasmodium falciparum Dd2 proliferation inhibition;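 note: plate controls were DMSO vehicle for no effect and 0.29 µM artemisinin for full effect; nearly all actives have a fitted effect of over 65% in size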
Method in brief: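 Dd2-infected erythrocytes (0.3% parasitemia, 2.5% hematocrit final) incubated with compound 72 h at 37 C, 5% CO2; lysed with saponin/Triton buffer containing SYBR Green I, incubated overnight in the dark, then read by fluorescence (485/535 nm). Normalized to 0.29 uM artemisinin and DMSO.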

[25] = qHTS for differential inhibitors of proliferation of Plasmodium falciparum line W2 (AID 1883); settings: Potency: Plasmodium falciparum W2 proliferation inhibition;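 note: potency is the fitted concentration of half-maximal effect; parasites grown with compound for 72 h before lysis and staining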
[26] = qHTS Assay for Modulators of Human Peripheral Myelin Protein 22 (PMP22) Expression/Activity (AID 1967; active = well fitted curve in the direction sought with a large enough effect in the signal ratio; the % refers to the signal ratio;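 note: 0% = untreated cells and 100% end not stated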)
Method in brief: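 Mouse MSC80 Schwann cells carrying Pmp22 promoter–green click beetle luciferase plus EF-alpha–red luciferase control, dosed 24 h at 37 °C. Dual-filter luminescence, overlap-corrected; %Activity from green/red ratio normalised to untreated cells, concentration-response curves fitted.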

[27] = biological target: RecQ-like DNA helicase BLM (Homo sapiens) (UniProt P54132); test: qHTS Validation Assay for Inhibitors of Bloom's syndrome helicase (BLM) (AID 2364);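 note: plate controls were DMSO vehicle for no effect and enzyme-free control for full effect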
Method in brief: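 Forked 20-bp duplex substrate (200 nM, TAMRA/BHQ-2) plus 2 mM ATP added after 15 min compound preincubation with 50 nM enzyme, pH 8.0, poly(dI-dC) 2.5 ug/ml. Strand separation followed by fluorescence (525/598 nm) over 2 h, normalized to enzyme-free and DMSO controls.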

[28] = Validation screen for small molecules that induce DNA re-replication in MCF 10A normal breast cells (AID 463097); note: 0% is about no effect; nearly all actives have a fitted effect of over 60% in size
Method in brief: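 MCF 10A cells exposed to compound 48 hr at 37 C, 5% CO2, then Hoechst-stained 40 min. Laser-scanning imaging of nuclear DNA content (405 nm ex, 500-530 nm em); re-replication scored as rise in nuclei with elevated fluorescence intensity.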

[29] = biological target: Catechol O-methyltransferase (Homo sapiens) (UniProt P21964); test: Confirmatory Screen for Target Class Profiling of Small Molecule Inhibitors of Methyltransferases (AID 1745852; calls by dose curve; note: potency is the fitted concentration of half-maximal effect); settings: MTase-Glo luminescence, SAH detection, recombinant enzyme; measured here: COMT max response; stronger effect = lower value
[30] = biological target: Guanidinoacetate N-methyltransferase (Homo sapiens) (UniProt Q14353); test: as above; settings: activity change, negative = inhibition: at 57.3 µM (top of the series) unless noted
[31] = biological target: Nicotinamide N-methyltransferase (Homo sapiens) (UniProt P40261); test: as above; settings: MTase-Glo luminescence, SAH detection, recombinant enzyme; measured here: NNMT max response; stronger effect = lower value
[32] = biological target: Phenylethanolamine N-methyltransferase (Homo sapiens) (UniProt P11086); test: as above; settings: MTase-Glo luminescence, SAH detection, recombinant enzyme; measured here: PNMT max response; stronger effect = lower value
Sequence of Phenylethanolamine N-methyltransferase (Homo sapiens) (P11086 whole entry, looked up): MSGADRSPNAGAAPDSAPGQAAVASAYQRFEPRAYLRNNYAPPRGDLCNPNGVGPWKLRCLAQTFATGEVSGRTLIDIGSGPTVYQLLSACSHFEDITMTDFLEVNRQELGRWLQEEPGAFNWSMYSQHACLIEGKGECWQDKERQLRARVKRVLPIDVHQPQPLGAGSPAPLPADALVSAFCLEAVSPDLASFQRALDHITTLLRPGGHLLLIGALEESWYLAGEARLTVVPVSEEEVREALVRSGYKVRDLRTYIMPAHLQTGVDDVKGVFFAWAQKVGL

Sequence of Nicotinamide N-methyltransferase (Homo sapiens) (P40261 whole entry, looked up): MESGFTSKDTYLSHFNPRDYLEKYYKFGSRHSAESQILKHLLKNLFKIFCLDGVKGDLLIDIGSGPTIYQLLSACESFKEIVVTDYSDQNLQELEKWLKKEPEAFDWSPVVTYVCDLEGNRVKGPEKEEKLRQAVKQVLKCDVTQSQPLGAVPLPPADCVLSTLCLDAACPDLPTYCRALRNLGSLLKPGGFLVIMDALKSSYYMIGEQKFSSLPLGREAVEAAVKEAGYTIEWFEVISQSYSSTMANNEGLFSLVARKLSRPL
Sequence of Catechol O-methyltransferase (Homo sapiens) (P21964 whole entry, looked up): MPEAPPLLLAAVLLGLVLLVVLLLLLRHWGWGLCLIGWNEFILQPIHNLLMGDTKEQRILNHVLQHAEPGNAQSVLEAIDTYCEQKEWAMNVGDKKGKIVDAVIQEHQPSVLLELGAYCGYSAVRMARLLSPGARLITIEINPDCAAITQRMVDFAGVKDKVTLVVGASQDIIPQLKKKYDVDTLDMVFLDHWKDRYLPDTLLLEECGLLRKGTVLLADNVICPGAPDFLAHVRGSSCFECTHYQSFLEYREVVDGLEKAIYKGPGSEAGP
Sequence of Galactokinase (Homo sapiens) (P51570 whole entry, looked up): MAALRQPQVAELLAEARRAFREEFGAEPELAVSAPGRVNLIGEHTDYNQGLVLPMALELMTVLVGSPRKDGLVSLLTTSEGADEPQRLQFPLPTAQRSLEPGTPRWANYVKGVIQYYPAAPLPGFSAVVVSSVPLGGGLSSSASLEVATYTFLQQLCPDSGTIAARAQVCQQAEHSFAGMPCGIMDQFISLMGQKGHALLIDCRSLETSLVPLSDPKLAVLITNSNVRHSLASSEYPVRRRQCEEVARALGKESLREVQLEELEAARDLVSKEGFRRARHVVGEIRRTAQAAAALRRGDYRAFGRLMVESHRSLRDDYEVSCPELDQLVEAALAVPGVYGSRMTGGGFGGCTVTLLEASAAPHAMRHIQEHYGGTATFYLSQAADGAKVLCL
Sequence of Thyrotropin receptor (Homo sapiens) (P16473 whole entry, looked up): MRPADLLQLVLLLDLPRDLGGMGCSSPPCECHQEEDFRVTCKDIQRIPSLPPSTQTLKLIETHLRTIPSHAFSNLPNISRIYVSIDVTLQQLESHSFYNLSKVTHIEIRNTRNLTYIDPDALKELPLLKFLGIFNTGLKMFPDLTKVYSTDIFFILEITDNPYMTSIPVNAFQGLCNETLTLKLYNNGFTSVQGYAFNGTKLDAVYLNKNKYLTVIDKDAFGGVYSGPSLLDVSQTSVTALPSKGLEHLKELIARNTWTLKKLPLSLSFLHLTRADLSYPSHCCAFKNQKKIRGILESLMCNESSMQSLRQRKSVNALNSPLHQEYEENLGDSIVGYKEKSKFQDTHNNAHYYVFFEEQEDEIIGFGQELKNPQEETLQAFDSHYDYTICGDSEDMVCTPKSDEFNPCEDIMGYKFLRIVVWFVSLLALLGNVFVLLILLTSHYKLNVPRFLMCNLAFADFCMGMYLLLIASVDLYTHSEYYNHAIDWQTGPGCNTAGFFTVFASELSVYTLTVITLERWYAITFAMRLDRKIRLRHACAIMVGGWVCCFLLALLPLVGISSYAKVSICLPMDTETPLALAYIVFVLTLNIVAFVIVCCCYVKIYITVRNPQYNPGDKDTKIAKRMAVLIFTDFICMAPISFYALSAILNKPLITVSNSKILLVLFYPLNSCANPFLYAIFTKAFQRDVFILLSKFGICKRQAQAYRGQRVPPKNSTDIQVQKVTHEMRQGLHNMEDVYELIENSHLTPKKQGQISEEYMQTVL
Sequence of ATP-dependent DNA helicase Q1 (Homo sapiens) (P46063 whole entry, looked up): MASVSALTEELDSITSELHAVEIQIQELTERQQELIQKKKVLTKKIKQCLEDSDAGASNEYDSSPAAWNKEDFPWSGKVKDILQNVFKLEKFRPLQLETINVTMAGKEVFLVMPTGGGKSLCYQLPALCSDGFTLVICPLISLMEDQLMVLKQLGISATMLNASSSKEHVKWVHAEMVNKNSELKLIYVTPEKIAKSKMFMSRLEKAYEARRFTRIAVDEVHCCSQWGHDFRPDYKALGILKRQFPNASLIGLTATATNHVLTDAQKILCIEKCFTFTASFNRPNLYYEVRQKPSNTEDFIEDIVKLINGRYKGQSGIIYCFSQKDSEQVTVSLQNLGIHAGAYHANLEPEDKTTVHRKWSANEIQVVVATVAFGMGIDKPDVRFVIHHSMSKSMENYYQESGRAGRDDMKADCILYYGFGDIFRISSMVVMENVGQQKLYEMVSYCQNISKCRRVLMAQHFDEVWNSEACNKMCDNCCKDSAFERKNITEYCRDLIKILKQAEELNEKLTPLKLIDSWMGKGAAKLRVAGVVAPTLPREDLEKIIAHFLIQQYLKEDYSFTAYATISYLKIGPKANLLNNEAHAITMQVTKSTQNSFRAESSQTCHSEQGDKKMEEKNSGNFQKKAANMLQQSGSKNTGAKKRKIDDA
Sequence of Ferritin light chain (Equus caballus) (P02791 2-175 limits assumed): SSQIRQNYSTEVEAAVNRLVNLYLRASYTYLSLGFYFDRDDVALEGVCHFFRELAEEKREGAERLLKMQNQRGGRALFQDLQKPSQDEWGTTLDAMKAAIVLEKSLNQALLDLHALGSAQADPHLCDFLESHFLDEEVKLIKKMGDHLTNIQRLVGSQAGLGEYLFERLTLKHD
Sequence of DNA repair nuclease/redox regulator APEX1 (Homo sapiens) (P27695 whole entry, looked up): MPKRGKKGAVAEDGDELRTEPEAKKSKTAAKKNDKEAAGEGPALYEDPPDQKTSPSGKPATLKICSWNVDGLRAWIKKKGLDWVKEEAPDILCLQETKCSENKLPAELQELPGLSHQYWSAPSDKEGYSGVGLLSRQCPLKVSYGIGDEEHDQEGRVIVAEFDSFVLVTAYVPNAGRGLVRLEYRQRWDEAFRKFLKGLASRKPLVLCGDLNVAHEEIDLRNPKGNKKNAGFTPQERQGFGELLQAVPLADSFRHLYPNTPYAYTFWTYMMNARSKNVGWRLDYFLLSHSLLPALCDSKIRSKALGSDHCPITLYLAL
Sequence of Glucocorticoid receptor (Homo sapiens) (P04150 whole entry, looked up, the tested form may be a part): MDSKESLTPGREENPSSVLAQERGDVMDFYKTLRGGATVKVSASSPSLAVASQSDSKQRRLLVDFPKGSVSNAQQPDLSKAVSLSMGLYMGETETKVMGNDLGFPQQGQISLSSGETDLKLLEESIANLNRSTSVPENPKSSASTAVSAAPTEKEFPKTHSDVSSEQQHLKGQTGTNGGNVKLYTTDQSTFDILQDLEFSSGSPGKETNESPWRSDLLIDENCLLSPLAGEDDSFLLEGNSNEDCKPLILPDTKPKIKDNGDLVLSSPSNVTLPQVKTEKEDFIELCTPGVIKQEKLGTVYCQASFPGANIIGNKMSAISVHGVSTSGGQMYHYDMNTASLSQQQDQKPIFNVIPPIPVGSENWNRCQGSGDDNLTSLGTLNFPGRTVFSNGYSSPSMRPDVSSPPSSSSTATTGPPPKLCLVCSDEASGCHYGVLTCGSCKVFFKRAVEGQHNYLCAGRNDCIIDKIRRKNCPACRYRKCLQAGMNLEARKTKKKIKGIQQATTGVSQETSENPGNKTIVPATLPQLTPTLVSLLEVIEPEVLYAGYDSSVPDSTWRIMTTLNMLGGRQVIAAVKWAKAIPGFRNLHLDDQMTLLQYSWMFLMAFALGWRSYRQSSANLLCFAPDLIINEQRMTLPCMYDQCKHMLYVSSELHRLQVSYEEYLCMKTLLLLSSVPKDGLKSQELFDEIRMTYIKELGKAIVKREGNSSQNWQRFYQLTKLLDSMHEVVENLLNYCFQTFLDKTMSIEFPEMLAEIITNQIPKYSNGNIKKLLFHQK
Sequence of M-phase phosphoprotein 8 (Homo sapiens) (Q99549 whole entry, looked up): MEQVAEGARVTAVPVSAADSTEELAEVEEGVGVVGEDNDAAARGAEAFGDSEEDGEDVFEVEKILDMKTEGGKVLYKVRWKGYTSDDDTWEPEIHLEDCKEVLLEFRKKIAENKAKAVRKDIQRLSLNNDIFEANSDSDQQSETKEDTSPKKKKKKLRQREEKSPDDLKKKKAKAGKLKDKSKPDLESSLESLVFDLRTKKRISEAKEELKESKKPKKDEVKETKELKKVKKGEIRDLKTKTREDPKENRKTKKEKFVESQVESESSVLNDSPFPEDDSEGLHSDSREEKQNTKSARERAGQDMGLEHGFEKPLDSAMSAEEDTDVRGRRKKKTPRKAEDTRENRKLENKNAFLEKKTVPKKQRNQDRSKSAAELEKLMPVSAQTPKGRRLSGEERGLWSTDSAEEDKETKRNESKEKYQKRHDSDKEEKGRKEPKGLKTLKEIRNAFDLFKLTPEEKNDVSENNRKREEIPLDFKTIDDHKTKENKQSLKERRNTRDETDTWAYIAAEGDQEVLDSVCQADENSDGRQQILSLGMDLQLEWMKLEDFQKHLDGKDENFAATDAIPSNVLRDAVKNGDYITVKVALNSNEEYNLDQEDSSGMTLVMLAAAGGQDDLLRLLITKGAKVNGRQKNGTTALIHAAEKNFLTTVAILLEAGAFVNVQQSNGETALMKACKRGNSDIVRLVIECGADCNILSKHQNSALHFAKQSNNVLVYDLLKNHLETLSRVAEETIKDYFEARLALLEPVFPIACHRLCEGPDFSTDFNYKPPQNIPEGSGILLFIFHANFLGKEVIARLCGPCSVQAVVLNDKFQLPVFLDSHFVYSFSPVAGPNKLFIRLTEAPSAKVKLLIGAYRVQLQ

## CC(C)C[C@H](N)CSSC[C@@H](N)CC(C)C
[1]
  outcome: inactive
[2]
  Potency: > 46 µM (inactive)
[3]
  Potency: > 46 µM (inactive)
[4]
  Potency: inactive
[5]
  Potency: inactive
[6]
  Potency: inactive
[7]
  Potency: 12.6 µM (active)
[8]
  Potency: inactive
[9]
  outcome: inactive
[10]
  outcome: inactive
[11]
  outcome: inactive
[12]
  outcome: inactive
[13]
  Potency: inactive
[14]
  outcome: inactive
[15]
  Potency: 14.1 µM (active)
[16]
  Potency: 10 µM (active)
[17]
  outcome: inactive
[18]
  outcome: inactive
[19]
  Potency: 50.1 µM (active)
[20]
  outcome: inactive
[21]
  activation: 6.19% (inactive)
[22]
  outcome: inactive

## CN1CCN(CC/C=C2/c3ccccc3Sc3ccc(S(=O)(=O)N(C)C)cc32)CC1
[13]
  Potency: inactive
[14]
  outcome: inactive
[15]
  Potency: 7.08 µM (active)
[16]
  Potency: 11.2 µM (active)
[23]
  Potency: 10 µM (active)
[24]
  Potency: inactive
[25]
  Potency: 5.01 µM (active)
[26]
  outcome: inactive
[17]
  outcome: inactive
[18]
  outcome: inactive
[27]
  Potency: inactive
[28]
  Potency: inactive
[20]
  outcome: inactive
[22]
  outcome: inactive

## O=C(CCCc1nnc2n3nc(-c4ccccc4)nc3c3ccccc3n12)NCCCN1CCCCC1
[29]
  activity: -1.71%
[30]
  activity change, negative = inhibition: 0%
[31]
  activity: 2.5%
[32]
  activity: 0.451%

## Cc1oc(C(=O)O)cc1COc1ccc2c(-c3ccccc3)cc(=O)oc2c1C
[29]
  activity: -34.8%
[30]
  Potency: 27.1 µM (active)
[31]
  activity: -43.8%
[32]
  activity: -32.8%

## COc1ccc(CNc2cc3c(cn2)CN(Cc2ccccc2)CCN3)cc1OC
[29]
  activity: 2.46%
[30]
  activity change, negative = inhibition: 0.935% [at 85.7 µM]
[31]
  activity: -32.8%
[32]
  activity: 1.92%

## O=C(O)c1ccc(Nc2nc3ccccc3n3cnnc23)cc1
[29]
  activity: -82.3%
[30]
  Potency: 19.3 µM (active)
[31]
  activity: -79.6%
[32]
  activity: -46%

## c1ccc(CO[C@H]2COCCN(c3nc4ccccc4o3)C2)cc1
[29]
  activity: 1.17%
[30]
  activity change, negative = inhibition: 2.9% [at 85.7 µM]
[31]
  activity: -5.26%
[32]
  activity: -0.271%

— PubChem BioAssay (NCATS)
